Several values for one entry are separate records, joined by “and”; a condition that tells them apart may be missing. Identical values can stand only once. Results filed as inconclusive are left out. Entries that show only a call come without a potency. Values without a mark were called inactive. Activity calls are given as the source filed them. Unless noted, the call rests on the fitted dose curve; in most records, active means well fitted curve in the direction sought with a large enough effect; inconclusive means small, poorly fitted or top-dose-only effect, or another doubt; inactive means no such curve, though single readings can be large; an effect the other way counts as inactive or inconclusive.
test: qHTS assay for small molecule agonists of the antioxidant response element (ARE) signaling pathway measured by Nrf2-dependant transcriptional activity (AID 720636; active means well fitted curve in the direction sought with a large enough effect in the repeat runs; an effect the other way counts as inactive or inconclusive;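 further: HepG2 cells with an ARE-driven luciferase reporter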); conditions: ARE-luc HepG2, Nrf2 luciferase reporter, 16 h; series mostly up to 92.4 µM
Procedure, shortened: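 HepG2 ARE-luc reporter line, 1% dialyzed FBS; 6 hr attachment at 37 C, compound pinned in, 16 hr at 37 C/5% CO2; ONE-Glo, 30 min RT, luminescence read.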

Question: Which Potency does the source give for `C=CCc1ccc(OC)c(OC)c1` here?
Answer: inactive

Question: For `C=C(C)C1CC=C(C)C(O)C1` (stereo unspecified), which Potency is on record?
Answer: inactive

Question: For `CC1=C2[C@H](/C=C(\C)C(=O)O)CC[C@@H](C)[C@H]2CC1`, which Potency is on record?
Answer: inactive

Question: For `CCCCCCCCCCCC(=O)O`, which Potency is on record?
Answer: inactive

test: qHTS assay for small molecule antagonists of the retinoid-related orphan receptor gamma (ROR-gamma) signaling pathway - cell viability counter screen (AID 720652; active means well fitted curve in the direction sought with a large enough effect in the repeat runs; an effect the other way counts as inactive or inconclusive;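 further: CHO reporter cells with doxycycline-induced ROR-gamma expression; compound exposure lasted 16 hr before ATP read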); conditions: RORgamma reporter cell line viability counter screen; series mostly up to 92.2 µM
Procedure, shortened: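 Counter screen in CHO cells carrying TET-inducible ROR-gamma and an ROR response element-luciferase reporter; cells plated 5 hr, compound pinned, doxycycline added, then 16 hr at 37 C. Viability read as intracellular ATP by CellTiter-Glo luminescence.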

Question: Which Potency does the source give for `C=CCc1ccc(OC)c(OC)c1` here?
Answer: inactive

Question: With `C=C(C)C1CC=C(C)C(O)C1` (stereo unspecified) as the molecule, how does the Potency read?
Answer: inactive

Question: For `CC1=C2[C@H](/C=C(\C)C(=O)O)CC[C@@H](C)[C@H]2CC1`, which Potency is on record?
Answer: inactive

Question: For `CCCCCCCCCCCC(=O)O`, which Potency is on record?
Answer: inactive

test: qHTS assay for small molecule agonists of the antioxidant response element (ARE) signaling pathway measured by Nrf2-dependant transcriptional activity - cell viability counter screen (AID 720653; active means well fitted curve in the direction sought with a large enough effect in the repeat runs; an effect the other way counts as inactive or inconclusive); conditions: ARE-bla HepG2 viability, CellTiter-Glo ATP luminescence, 16 h; max response: stronger effect = lower value
Procedure, shortened: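 ARE-bla HepG2 cells (2,000/well) rested 5 hrs at 37C/5% CO2, then exposed to compounds in DMSO for 16 hrs. Viability was read in the same wells as intracellular ATP by luminescence, 30 min at room temperature after reagent addition.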

Question: With `C=CCc1ccc(OC)c(OC)c1` as the molecule, how does the max response read?
Answer: -3.29% and -7.51%

Question: Which max response does the source give for `C=C(C)C1CC=C(C)C(O)C1` (stereo unspecified) here?
Answer: -2.07%

Question: With `CC1=C2[C@H](/C=C(\C)C(=O)O)CC[C@@H](C)[C@H]2CC1` as the molecule, how does the max response read?
Answer: -0.329%

Question: With `CCCCCCCCCCCC(=O)O` as the molecule, how does the max response read?
Answer: 8.32% and -0.379%

test: qHTS assay for cell viability of HEK293 cells (AID 743288); conditions: ATP luminescence (CellTiter-Glo), 18 h; max response: stronger effect = lower value; further: nearly all actives have a fitted effect of over 50% in size
Procedure, shortened: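 Parental HEK293 cells, 2,000 per well, preincubated at least 5 h at 37 C, then exposed to compounds in DMSO for 18 h at 37 C. Viability by CellTiter-Glo ATP luminescence after 30 min at room temperature.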

Question: Which max response does the source give for `C=CCc1ccc(OC)c(OC)c1` here?
Answer: 3.16% and -7.18%

Question: For `C=C(C)C1CC=C(C)C(O)C1` (stereo unspecified), which max response is on record?
Answer: 0.258%

Question: Which max response does the source give for `CC1=C2[C@H](/C=C(\C)C(=O)O)CC[C@@H](C)[C@H]2CC1` here?
Answer: 5.67%

test: qHTS assay for cell viability of the p53RE-bla HCT-116 cell line (AID 743292); conditions: p53RE-bla HCT-116 viability, ATP luminescence, 16 h; series mostly up to 95 µM; further: nearly all actives have a fitted effect of over 55% in size
Procedure, shortened: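 Luminescent ATP quantitation (CellTiter-Glo) served as the viability read-out; reagent was added after 16 h compound exposure at 37 C and read after 30 min at room temperature. Cells: p53RE-bla HCT-116, 4,000 per well.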

Question: For `C=CCc1ccc(OC)c(OC)c1`, which Potency is on record?
Answer: inactive

Question: With `C=C(C)C1CC=C(C)C(O)C1` (stereo unspecified) as the molecule, how does the Potency read?
Answer: inactive

Question: For `CC1=C2[C@H](/C=C(\C)C(=O)O)CC[C@@H](C)[C@H]2CC1`, which Potency is on record?
Answer: inactive

Question: With `CCCCCCCCCCCC(=O)O` as the molecule, how does the Potency read?
Answer: inactive

test: Viability counterscreen for antagonist of constitutive androstane receptor (CAR) against the NCATS DSHEA and TCM libraries (AID 1794837); conditions: CAR reporter cell line viability counterscreen, qHTS; series mostly up to 40 µM;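 further: compound exposure lasted 24 h before viability reading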
Procedure, shortened: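 HepG2-CYP2B6-hCAR cells, 2,500/well, were exposed 24 hr at 37C to substances together with 48 uM CITCO (final). Viability was read as CellTiter-Fluor fluorescence (Ex/Em 405/540 nm) after 1 hr.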

Question: For `Oc1cc(O)c2c(c1)O[C@@H](c1cc(O)c(O)c(O)c1)[C@H](O)C2`, which outcome is on record?
Answer: inactive

Question: Which outcome does the source give for `O=C(O[C@@H]1Cc2c(O)cc(O)cc2O[C@@H]1c1ccc(O)c(O)c1)c1cc(O)c(O)c(O)c1` here?
Answer: inactive

Question: Which outcome does the source give for `C=C(C)C1CC=C(C)C(O)C1` (stereo unspecified) here?
Answer: inactive

Question: With `CC1=C2[C@H](/C=C(\C)C(=O)O)CC[C@@H](C)[C@H]2CC1` as the molecule, how does the outcome read?
Answer: inactive

Question: For `C=C1C[C@@]23CC[C@H]4[C@@](C)(CCC[C@@]4(C)C(=O)O[C@@H]4O[C@H](CO)[C@@H](O)[C@H](O)[C@H]4O[C@@H]4O[C@H](CO)[C@@H](O)[C@H](O)[C@H]4O)[C@@H]2CC[C@]1(O[C@@H]1O[C@H](CO)[C@@H](O)[C@H](O)[C@H]1O[C@@H]1O[C@H](CO)[C@@H](O)[C@H](O)[C@H]1O)C3`, which outcome is on record?
Answer: inactive

Question: Which outcome does the source give for `CC(C)=CCC[C@](C)(O[C@@H]1O[C@H](CO)[C@@H](O)[C@H](O)[C@H]1O)[C@H]1CC[C@]2(C)[C@@H]1[C@H](O)C[C@@H]1[C@@]3(C)CC[C@H](O)C(C)(C)[C@@H]3[C@@H](O[C@@H]3O[C@H](CO)[C@@H](O)[C@H](O)[C@H]3O)C[C@]12C` here?
Answer: inactive

Question: For `CC(C)(O)[C@@H]1CC[C@](C)([C@H]2[C@@H](O)C[C@@]3(C)[C@@H]4C[C@H](O)[C@H]5C(C)(C)[C@@H](O[C@@H]6OC[C@@H](O)[C@H](O)[C@H]6O[C@@H]6O[C@H](CO)[C@@H](O)[C@H](O)[C@H]6O)CC[C@@]56C[C@@]46CC[C@]23C)O1`, which outcome is on record?
Answer: inactive

Question: For `O=C(/C=C/c1ccc(O)c(O)c1)OC1[C@H](O)CC(O)(C(=O)O)C[C@@H]1O` (stereo partly specified), which outcome is on record?
Answer: inactive

Question: With `C=C(C)[C@H]1CC=C(CO)CC1` as the molecule, how does the outcome read?
Answer: inactive

Question: Which outcome does the source give for `CC1=C2[C@H]([C@@H](C)CC[C@@H]2/C=C(\C)C(=O)O)[C@@H](O)C1` here?
Answer: inactive

Question: For `CCCCCCCCC/C=C/C(=O)CCc1ccc(O)c(OC)c1`, which outcome is on record?
Answer: inactive

Question: For `CCCCCCCC/C=C/CCCCCCCCCC(=O)O`, which outcome is on record?
Answer: inactive
